A number with no mark means an inactive call.
Key:
Assay in all cases: log2 ratio of Biotin-Ahx-Ub-VS probe labelling (fragment/DMSO); higher = less target engagement (more negative = stronger competition), active = hit call of the paper (q ≤ 0.05, log2 ratio ≤ -1)
Details in all cases: compound concentration: 200 uM; treatment time: 3 h
ALG13 = biological target: T1, ALG13 (UniProt Q9NP73)
T1 sequence (whole entry): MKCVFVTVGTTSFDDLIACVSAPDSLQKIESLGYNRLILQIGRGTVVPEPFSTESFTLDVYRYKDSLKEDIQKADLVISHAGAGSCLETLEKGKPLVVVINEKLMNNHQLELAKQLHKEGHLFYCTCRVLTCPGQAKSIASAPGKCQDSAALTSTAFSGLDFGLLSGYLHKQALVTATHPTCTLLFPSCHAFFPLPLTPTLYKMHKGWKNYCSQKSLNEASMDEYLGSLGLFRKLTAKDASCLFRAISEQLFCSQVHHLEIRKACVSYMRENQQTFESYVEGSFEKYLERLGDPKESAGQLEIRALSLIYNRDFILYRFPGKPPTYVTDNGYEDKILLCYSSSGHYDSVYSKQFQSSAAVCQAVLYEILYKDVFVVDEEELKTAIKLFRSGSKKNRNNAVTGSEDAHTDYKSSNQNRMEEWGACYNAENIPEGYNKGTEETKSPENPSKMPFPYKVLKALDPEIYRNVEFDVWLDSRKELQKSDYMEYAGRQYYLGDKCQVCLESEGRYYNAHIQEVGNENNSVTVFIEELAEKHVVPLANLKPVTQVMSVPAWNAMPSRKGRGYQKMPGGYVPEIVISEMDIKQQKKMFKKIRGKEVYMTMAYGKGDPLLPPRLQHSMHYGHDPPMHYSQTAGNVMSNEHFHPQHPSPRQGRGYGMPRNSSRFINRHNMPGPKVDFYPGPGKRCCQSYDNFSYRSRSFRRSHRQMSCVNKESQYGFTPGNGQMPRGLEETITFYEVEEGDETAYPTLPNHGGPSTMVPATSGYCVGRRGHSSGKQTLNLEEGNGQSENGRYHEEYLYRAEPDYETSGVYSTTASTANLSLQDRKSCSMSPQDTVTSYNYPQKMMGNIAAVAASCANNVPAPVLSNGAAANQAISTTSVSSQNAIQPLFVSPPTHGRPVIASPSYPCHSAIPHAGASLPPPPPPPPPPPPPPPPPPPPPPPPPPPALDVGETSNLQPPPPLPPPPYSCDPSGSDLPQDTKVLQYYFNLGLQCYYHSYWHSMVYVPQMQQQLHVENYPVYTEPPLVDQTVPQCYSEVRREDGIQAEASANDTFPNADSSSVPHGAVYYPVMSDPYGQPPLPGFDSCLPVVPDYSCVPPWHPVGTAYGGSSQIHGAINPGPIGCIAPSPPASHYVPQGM
Summary of the method: (§1)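 Fragment (200 µM) or vehicle was incubated for 3 h with triplicate HEK293T lysate samples of 495 µg, which were then treated with Biotin-Ahx-Ub-VS at 0.5 µM final for 1 h. Labelled DUBs were enriched on NeutrAvidin, digested with LysC and trypsin, and analysed by diaPASEF LC-MS/MS. Values are average log2 fragment/vehicle ratios from an unpaired t-test on global-median-normalised Spectronaut label-free quantities, using proteins with ≥2 unique peptides.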

ATXN3 = ATXN3 (UniProt P54252)
Summary of the method: as §1

BAP1 = biological target: T2, BAP1 (UniProt Q92560)
T2 sequence (whole entry): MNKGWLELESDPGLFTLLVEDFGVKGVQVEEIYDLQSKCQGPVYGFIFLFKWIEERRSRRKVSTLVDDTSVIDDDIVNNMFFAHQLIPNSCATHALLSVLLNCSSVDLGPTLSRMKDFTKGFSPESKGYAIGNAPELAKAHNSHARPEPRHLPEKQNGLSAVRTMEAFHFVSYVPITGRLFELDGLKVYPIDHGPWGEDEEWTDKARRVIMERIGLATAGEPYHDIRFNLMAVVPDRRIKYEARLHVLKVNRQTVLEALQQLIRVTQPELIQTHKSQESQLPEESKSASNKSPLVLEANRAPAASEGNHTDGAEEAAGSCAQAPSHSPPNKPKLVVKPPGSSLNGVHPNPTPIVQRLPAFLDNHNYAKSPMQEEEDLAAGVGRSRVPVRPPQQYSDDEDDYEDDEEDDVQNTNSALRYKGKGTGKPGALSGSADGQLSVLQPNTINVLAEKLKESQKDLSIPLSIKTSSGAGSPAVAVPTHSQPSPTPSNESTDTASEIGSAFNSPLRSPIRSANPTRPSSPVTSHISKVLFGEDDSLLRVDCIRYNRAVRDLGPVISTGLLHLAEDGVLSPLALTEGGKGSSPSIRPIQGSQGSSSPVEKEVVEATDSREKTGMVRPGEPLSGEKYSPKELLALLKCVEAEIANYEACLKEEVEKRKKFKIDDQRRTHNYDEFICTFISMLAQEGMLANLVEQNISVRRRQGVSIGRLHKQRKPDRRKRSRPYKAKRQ
Summary of the method: as §1

EIF3F = EIF3F (UniProt O00303)
Summary of the method: as §1

EIF3H = EIF3H (UniProt O15372)
Summary of the method: as §1

FAM105A = biological target: T3, FAM105A (UniProt Q9NUU6)
T3 sequence (whole entry): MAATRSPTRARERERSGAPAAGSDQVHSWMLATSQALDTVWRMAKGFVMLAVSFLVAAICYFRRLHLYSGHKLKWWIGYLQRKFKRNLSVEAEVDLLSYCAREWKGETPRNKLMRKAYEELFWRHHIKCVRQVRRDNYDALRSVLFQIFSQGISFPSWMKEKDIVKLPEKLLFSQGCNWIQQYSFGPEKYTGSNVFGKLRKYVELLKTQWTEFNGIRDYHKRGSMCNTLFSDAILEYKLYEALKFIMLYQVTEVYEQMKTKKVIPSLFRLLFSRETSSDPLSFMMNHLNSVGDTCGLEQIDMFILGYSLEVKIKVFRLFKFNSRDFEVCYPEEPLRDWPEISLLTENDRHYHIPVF
Summary of the method: as §1

OTUB1 = OTUB1 (UniProt Q96FW1)
Summary of the method: as §1

OTUD4 = biological target: T4, OTUD4 (UniProt Q01804)
T4 sequence (whole entry): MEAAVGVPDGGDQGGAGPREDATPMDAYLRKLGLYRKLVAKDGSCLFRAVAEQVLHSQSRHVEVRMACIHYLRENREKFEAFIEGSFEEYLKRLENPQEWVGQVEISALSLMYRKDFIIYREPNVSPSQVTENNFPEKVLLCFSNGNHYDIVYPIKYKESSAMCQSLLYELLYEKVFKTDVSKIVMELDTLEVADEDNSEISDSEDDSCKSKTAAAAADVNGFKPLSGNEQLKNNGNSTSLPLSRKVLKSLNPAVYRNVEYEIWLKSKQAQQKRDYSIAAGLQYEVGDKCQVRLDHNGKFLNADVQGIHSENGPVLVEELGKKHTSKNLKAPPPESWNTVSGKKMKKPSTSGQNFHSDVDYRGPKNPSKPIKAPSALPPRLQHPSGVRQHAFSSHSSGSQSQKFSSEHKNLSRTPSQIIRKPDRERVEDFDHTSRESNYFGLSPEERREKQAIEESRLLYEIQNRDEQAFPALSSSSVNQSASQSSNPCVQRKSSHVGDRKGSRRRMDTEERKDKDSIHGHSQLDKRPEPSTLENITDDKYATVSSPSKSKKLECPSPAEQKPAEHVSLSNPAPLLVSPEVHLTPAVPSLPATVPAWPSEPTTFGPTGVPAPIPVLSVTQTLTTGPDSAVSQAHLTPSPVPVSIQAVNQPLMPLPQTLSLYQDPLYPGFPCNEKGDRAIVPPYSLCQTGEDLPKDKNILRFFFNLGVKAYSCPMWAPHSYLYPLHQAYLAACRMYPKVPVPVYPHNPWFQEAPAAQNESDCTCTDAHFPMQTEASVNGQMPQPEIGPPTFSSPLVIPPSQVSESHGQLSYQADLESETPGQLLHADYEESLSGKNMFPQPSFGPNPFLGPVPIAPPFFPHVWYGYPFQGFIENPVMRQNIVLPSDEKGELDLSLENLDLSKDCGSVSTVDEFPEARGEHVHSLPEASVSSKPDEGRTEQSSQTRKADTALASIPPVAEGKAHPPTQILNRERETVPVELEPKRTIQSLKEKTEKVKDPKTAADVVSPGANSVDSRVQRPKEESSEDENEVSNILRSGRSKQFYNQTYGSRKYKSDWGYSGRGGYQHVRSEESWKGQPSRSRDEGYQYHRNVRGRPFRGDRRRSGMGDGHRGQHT
Summary of the method: as §1

OTUD5 = biological target: T5, OTUD5 (UniProt Q96G74)
T5 sequence (whole entry): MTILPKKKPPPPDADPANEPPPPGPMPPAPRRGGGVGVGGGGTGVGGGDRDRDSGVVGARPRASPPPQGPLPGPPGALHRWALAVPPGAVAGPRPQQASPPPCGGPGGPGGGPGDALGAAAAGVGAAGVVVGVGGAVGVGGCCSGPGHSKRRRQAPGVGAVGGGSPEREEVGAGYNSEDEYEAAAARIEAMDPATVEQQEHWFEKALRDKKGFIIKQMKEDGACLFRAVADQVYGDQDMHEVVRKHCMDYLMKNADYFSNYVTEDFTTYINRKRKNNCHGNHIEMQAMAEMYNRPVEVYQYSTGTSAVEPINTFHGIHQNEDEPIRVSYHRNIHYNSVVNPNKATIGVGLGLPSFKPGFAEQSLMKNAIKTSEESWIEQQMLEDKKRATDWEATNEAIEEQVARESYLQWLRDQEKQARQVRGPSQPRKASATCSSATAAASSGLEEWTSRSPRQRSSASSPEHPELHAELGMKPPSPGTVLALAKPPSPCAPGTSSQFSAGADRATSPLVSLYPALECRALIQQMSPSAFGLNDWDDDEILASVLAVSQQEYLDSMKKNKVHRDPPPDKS
Summary of the method: as §1

Sequence of EIF3F (O00303 whole entry): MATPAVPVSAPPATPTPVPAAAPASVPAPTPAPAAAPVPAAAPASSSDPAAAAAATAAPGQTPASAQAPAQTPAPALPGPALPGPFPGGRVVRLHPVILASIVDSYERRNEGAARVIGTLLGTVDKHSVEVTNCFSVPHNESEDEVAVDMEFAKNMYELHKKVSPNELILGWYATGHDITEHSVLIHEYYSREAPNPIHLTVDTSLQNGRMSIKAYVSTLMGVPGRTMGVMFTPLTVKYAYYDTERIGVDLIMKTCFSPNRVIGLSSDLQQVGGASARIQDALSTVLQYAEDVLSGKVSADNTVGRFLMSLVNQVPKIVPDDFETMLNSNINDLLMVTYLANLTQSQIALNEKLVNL
Sequence of ATXN3 (P54252 whole entry): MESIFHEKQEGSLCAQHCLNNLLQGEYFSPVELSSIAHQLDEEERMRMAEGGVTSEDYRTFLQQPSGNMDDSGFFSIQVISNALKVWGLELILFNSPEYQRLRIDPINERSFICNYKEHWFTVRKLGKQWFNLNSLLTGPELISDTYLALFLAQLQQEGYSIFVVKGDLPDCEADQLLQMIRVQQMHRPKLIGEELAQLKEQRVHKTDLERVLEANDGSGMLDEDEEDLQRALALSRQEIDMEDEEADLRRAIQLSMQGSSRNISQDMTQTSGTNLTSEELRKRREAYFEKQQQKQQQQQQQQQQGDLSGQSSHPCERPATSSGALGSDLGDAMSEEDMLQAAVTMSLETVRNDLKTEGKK
Sequence of OTUB1 (Q96FW1 whole entry): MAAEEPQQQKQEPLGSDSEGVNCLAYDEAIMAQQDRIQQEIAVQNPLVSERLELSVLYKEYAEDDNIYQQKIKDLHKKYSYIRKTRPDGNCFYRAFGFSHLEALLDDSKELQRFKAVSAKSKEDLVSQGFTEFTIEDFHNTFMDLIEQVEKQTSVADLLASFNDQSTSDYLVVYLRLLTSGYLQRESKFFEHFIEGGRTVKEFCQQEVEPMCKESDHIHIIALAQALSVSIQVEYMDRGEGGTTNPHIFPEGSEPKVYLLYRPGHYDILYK
Sequence of EIF3H (O15372 whole entry): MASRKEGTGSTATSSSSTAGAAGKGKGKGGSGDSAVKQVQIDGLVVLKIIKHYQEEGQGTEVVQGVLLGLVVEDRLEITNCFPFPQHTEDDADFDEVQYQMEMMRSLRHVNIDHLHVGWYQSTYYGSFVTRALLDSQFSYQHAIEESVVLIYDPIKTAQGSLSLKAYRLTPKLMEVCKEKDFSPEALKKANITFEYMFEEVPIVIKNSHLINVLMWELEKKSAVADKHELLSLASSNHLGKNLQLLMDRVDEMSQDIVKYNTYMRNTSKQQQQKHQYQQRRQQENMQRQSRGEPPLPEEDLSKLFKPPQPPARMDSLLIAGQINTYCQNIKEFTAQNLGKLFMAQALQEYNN

Cl.Cn1nc2c(c1CNC(=O)CCl)CCCC2
log2 ratio of Biotin-Ahx-Ub-VS probe labelling (ALG13): -0.455 | log2 ratio of Biotin-Ahx-Ub-VS probe labelling (ATXN3): -0.903 | log2 ratio of Biotin-Ahx-Ub-VS probe labelling (BAP1): -2.53 (active) | log2 ratio of Biotin-Ahx-Ub-VS probe labelling (EIF3F): -0.323 | log2 ratio of Biotin-Ahx-Ub-VS probe labelling (EIF3H): -0.0155 | log2 ratio of Biotin-Ahx-Ub-VS probe labelling (FAM105A): -0.099 | log2 ratio of Biotin-Ahx-Ub-VS probe labelling (OTUB1): -0.175 | log2 ratio of Biotin-Ahx-Ub-VS probe labelling (OTUD4): -0.319 | log2 ratio of Biotin-Ahx-Ub-VS probe labelling (OTUD5): -0.329
